The results in this text go back to PubChem BioAssay (Tox21).

Structures are written as SMILES. Records with an inconclusive call do not appear. Some structures have more than one record in an assay (separate samples or runs), and their calls can disagree. Calls of active or inactive are those of the source. Unless noted, the call rests on the fitted dose curve.

A short description of test [1]: Nuclear factor erythroid 2-related factor 2/antioxidant responsive element (Nrf2/ARE) small molecule agonists: qHTS cell viability counter screen in human keratinocytes (AID 1919968; active means well fitted curve in the direction sought with a large enough effect in the repeat runs; an effect the other way counts as inactive or inconclusive; further: nearly all actives have a fitted effect of over 55% in size). The method in brief: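 CellTiter-Fluor fluorescence, read 1 h after reagent, gave viability in the same wells as the ARE-luciferase assay. KeratinoSens cells (1,500/well) had 23 h compound exposure at 37 C/5% CO2 following 5 h plating.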
Background: In qHTS, concentration-response curves come from the screen itself.

A short description of test [2]: Nuclear factor erythroid 2-related factor 2/antioxidant responsive element (Nrf2/ARE) small molecule agonists: luciferase reporter gene qHTS assay in human keratinocytes (AID 1919969). Further: nearly all actives have a fitted effect of over 35% in size. Background: Reporter assays use an easily measured gene product as a stand-in for the process of interest.
Test [3] deals with Gonadotropin-releasing hormone receptor (Homo sapiens) (UniProt P30968). Put plainly: Human gonadotropin-releasing hormone receptor (GnRHR) small molecule agonists, calcium flux assay in GnRHR-HEK293 cells (AID 1920063). Further: nearly all actives have a fitted effect of over 35% in size. The method in brief: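 Agonist mode: compounds at 15 concentrations, in triplicate, went onto calcium dye-loaded GnRHR-HEK293 cells. Intracellular calcium was then followed as 480/540 nm fluorescence at 1 s intervals over 3 min.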
Background: A change in cytosolic calcium serves as a functional read-out for many receptors and channels.

Test [4] has as its target KiSS-1 receptor (Homo sapiens) (UniProt Q969F8). Briefly: Human kisspeptin (KISS1R) small molecule agonists, calcium flux assay in KISS1R-HEK293 cells (AID 1920064; active means well fitted curve in the direction sought with a large enough effect in the repeat runs; an effect the other way counts as inactive or inconclusive). The method in brief:
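Agonist mode: intracellular calcium rise tracked at 1 s intervals over 3 min (480/540 nm) immediately after compound addition to dye-loaded KISS1R-HEK293 stable cells. Each compound tested at 15 concentrations in triplicate.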

Test [5] can be described thus: G protein-coupled receptor (GPCR) small molecule agonists, calcium flux assay: HEK293 wild type cell line counter screen (AID 1920065). The method in brief:
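Calcium flux counter screen: compound added in agonist mode at 15 concentrations in triplicate to dye-loaded parental HEK293 cells. Fluorescence (480/540) read kinetically for 3 min; ATP served as positive control.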

The nature of test [6]: p53 small molecule agonists, cell-based qHTS assay with human liver microsomes: qHTS cell viability counter screen (AID 1963579). Further: nearly all actives have a fitted effect of over 45% in size. The method in brief: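 p53RE-bla cells (4,000/well) were pre-incubated 5 h at 37 C, then given compounds in DMSO plus human liver microsomes (0.5 mg/mL final) and NADPH (0.5 mg/mL final) for 16 h at 37 C. Viability was read by CellTiter-Glo luminescence.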

Test [7] is described as follows: p53 small molecule agonists, cell-based qHTS assay with rat liver microsomes: qHTS cell viability counter screen (AID 1963580). Further: nearly all actives have a fitted effect of over 45% in size. The method in brief:
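Rat liver microsome (0.5 mg/mL final) and NADPH (0.5 mg/mL final) co-incubation with compounds for 16 h at 37 C on HCT-116 p53RE-bla cells; cytotoxicity taken from intracellular ATP luminescence.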

Test [8] is described as follows: p53 small molecule agonists, cell-based qHTS assay: qHTS cell viability counter screen (AID 1963581). Further: nearly all actives have a fitted effect of over 45% in size. Further: potency means the concentration at half of the fitted maximal effect. The method in brief:
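Counter screen read by CellTiter-Glo luminescence (ATP content, 30 min at room temperature), run in the same wells as the beta-lactamase reporter read. HCT-116 p53RE-bla cells saw compounds for 16 h at 37 C.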

A short description of test [9]: p53 small molecule agonists, cell-based qHTS assay (AID 1963582; active means well fitted activation curve with a large enough effect in the signal ratio in the repeat runs, not every such curve was filed as active; the % refers to the signal ratio). The method in brief:
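Read-out is beta-lactamase FRET fluorescence after 2 h at room temperature with LiveBLAzer B/G substrate. p53 response element-bla cells were treated 16 h at 37 C with compounds in DMSO, added 5 h after seeding.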

Test [10] addresses 5-hydroxytryptamine receptor 2A (Homo sapiens) (UniProt P28223). Put plainly: 5-hydroxytryptamine receptor 2A (HTR2A) small molecule antagonists, cell-based qHTS assay (AID 1963586). Further: nearly all actives have a fitted effect of over 45% in size. The method in brief:
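CHO cells stably expressing human HTR2A were plated for 18 h at 37 C, then loaded with calcium dye for 1 h. Compounds were preincubated 5 min at room temperature before DOI (4 nM solution) was added. Kinetic fluorescence was read for 3 min.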

Test [11] has the same target. Briefly: 5-hydroxytryptamine receptor 2A (HTR2A) small molecule agonists, cell-based qHTS assay (AID 1963587). Further: nearly all actives have a fitted effect of over 30% in size. The method in brief:
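Kinetic calcium-flux fluorescence (2 min, 1 sec intervals) after compound addition in agonist mode. HTR2A-CHO cells were cultured 18 h, then dye-loaded 1 h at 37 C.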

The target in test [12] is Muscarinic acetylcholine receptor M1 (Homo sapiens) (UniProt P11229). Briefly: Cholinergic receptor muscarinic 1 (CHRM1) small molecule antagonists, cell-based qHTS assay (AID 1963588). Further: nearly all actives have a fitted effect of over 40% in size. The method in brief: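 Compounds were tested at 15 concentrations in three independent runs. Dye-loaded CHRM1-CHO cells were exposed 5 min at room temperature before stimulation by acetylcholine added at 50nM. Intracellular calcium was read kinetically on FDSS for 3 min.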

Test [13] shares this target. Put plainly: Cholinergic receptor muscarinic 1 (CHRM1) small molecule agonists, cell-based qHTS assay (AID 1963589). Further: nearly all actives have a fitted effect of over 35% in size. The method in brief:
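Agonist-mode calcium-flux screen: compounds at 15 concentrations, three independent runs, were pin-transferred onto dye-loaded human CHRM1-CHO cells. Fluorescence was then recorded kinetically every second over minutes.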

Test [14] can be described thus: cAMP Responsive Elements (CRE) small molecule agonists, cell-based qHTS assay (AID 1963590). The method in brief: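 Agonist mode: compound added to CRE-bla HEK 293T cells (2,000/well, 18 h after plating) for 3 h at 37 C/5% CO2. Reporter activity detected via FRET beta-lactamase substrate, 2 h room-temperature loading.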
The nature of test [15]: cAMP Responsive Elements (CRE) small molecule antagonists, cell-based qHTS assay (AID 1963591; active means well fitted inhibition curve with a large enough effect in the signal ratio in the repeat runs, not every such curve was filed as active; the % refers to the signal ratio). The method in brief:
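Antagonist mode: compounds are added alongside the adenylyl cyclase activator NKH477 (0.25 uM final) to CRE-bla HEK293T cells for 3 h. LiveBLAzer FRET substrate, 2 h at room temperature, reports bla expression.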

Test [16] deals with Beta-2 adrenergic receptor (Homo sapiens) (UniProt P07550). Put plainly: Adrenergic beta2 receptor (ADRB2) small molecule antagonists, cell-based qHTS assay (AID 1963592). Further: nearly all actives have a fitted effect of over 50% in size. Further: potency means the concentration at half of the fitted maximal effect. The method in brief:
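Assay format: CHO-ADRB2 cells, 18-20hr seeding at 37C/5% CO2, then compound plus 1nM isoproterenol agonist mix for 0.5hr RT. Homogeneous time-resolved fluorescence cAMP detection after 1hr, expressed as 665/615 nm ratio.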

Test [17] has the same target. Briefly: Adrenergic beta2 receptor (ADRB2) small molecule agonists, cell-based qHTS assay (AID 1963593).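 Further: CHO cells stably overexpressing human ADRB2.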 The method in brief: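 CHO cells stably over-expressing ADRB2 were plated overnight at 37C, then dosed with compounds plus a stimulation mix containing 100uM IBMX and 25uM Ro-20-1724 for 0.5hr at room temperature. cAMP was measured by HTRF competition, 1hr.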
Test [18] concerns the target D(2) dopamine receptor (Homo sapiens) (UniProt P14416). Put plainly: Dopamine D2 receptor (DRD2) small molecule agonists, cell-based qHTS assay (AID 1963594). Further: nearly all actives have a fitted effect of over 35% in size. The method in brief:
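cAMP accumulation in DRD2-HEK293 cells measured by HTRF after 1 h detection; compounds added 10 min before NKH477 (200nM […]) forskolin-analogue stimulation, 30 min at room temperature, with Ro20-1724 present at 0.1 mM final.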

Test [19] has the same target. Put plainly: Dopamine D2 receptor (DRD2) small molecule antagonists, cell-based qHTS assay (AID 1963595; active means well fitted inhibition curve with a large enough effect in the signal ratio in the repeat runs, with a control signal flat; the % refers to the signal ratio). The method in brief: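 DRD2-HEK293; 0.1 mM Ro20-1724; cpd 10 min RT; NKH477 200 nM + quinpirole 12 nM, 30 min RT; HTRF cAMP (cAMP-d2/anti-cAMP cryptate), 665/620 nm ratio after 1 h.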
Test [20] in a line: p53 small molecule agonists, cell-based qHTS assay with human liver microsomes (AID 1963577). The method in brief:
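p53RE-bla reporter cells were pre-incubated 5 h at 37 C, then treated with compounds plus human liver microsomes (0.5 mg/mL final) and NADPH (0.5 mg/mL final) for 16 h at 37 C. Beta-lactamase activity was read by LiveBLAzer fluorescence after 2 h at room temperature.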

Muscarinic acetylcholine receptor M1 (Homo sapiens), sequence (P11229 whole entry, looked up): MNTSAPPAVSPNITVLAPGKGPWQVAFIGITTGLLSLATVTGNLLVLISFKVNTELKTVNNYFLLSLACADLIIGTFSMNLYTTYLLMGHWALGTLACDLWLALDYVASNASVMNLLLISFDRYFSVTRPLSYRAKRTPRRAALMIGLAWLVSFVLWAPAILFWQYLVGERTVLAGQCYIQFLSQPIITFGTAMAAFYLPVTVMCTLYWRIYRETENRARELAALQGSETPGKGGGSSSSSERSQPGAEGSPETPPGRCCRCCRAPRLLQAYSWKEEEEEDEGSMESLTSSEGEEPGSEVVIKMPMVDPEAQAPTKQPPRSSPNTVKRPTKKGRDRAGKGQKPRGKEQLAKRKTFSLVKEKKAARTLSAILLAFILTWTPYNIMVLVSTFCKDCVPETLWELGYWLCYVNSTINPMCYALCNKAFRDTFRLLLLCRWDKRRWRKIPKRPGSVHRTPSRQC
D(2) dopamine receptor (Homo sapiens), sequence (P14416 whole entry, looked up): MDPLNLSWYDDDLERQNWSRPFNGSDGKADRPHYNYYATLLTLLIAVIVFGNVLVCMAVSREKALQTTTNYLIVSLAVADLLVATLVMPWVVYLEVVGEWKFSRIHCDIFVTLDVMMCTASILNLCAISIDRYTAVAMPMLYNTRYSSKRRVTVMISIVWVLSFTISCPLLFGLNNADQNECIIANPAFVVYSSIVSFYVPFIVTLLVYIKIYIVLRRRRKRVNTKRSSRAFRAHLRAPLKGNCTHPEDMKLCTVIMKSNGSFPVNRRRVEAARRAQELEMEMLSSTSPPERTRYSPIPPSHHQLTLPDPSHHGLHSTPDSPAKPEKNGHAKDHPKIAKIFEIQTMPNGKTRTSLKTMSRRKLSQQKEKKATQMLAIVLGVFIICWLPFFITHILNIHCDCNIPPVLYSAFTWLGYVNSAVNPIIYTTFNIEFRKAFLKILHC
Beta-2 adrenergic receptor (Homo sapiens), sequence (P07550 whole entry, looked up): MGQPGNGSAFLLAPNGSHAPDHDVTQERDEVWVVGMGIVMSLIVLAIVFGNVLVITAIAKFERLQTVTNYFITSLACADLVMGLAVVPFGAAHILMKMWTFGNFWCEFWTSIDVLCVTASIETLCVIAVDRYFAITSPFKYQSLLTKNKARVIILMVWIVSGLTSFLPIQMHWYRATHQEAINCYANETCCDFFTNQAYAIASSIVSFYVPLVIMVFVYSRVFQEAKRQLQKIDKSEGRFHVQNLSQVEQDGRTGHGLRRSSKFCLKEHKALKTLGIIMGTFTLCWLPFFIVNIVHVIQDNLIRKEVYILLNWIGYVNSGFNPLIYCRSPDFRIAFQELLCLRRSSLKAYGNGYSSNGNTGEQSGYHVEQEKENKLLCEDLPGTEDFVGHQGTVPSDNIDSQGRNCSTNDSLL
5-hydroxytryptamine receptor 2A (Homo sapiens), sequence (P28223 whole entry, looked up): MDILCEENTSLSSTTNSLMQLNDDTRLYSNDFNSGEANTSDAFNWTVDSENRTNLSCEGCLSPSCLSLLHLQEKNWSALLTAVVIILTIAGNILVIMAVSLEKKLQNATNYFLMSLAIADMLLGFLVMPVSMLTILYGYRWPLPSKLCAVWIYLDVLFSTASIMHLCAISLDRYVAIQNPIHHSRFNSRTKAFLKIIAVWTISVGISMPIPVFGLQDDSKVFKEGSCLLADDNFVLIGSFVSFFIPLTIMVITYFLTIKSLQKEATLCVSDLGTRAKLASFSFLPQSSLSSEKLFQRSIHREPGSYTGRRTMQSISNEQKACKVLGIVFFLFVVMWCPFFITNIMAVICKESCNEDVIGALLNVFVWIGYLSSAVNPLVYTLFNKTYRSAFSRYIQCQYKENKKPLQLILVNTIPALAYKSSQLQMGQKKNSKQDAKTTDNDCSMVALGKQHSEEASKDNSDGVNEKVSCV
Gonadotropin-releasing hormone receptor (Homo sapiens), sequence (P30968 whole entry, looked up): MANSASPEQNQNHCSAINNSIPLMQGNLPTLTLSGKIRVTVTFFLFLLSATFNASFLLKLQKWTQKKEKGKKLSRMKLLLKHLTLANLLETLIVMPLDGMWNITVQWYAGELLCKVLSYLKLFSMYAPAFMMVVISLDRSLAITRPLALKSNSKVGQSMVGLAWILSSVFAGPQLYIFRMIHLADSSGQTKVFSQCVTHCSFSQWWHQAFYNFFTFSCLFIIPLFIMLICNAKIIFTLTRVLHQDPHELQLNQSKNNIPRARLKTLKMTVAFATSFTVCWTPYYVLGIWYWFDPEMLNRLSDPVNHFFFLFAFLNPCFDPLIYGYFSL
KiSS-1 receptor (Homo sapiens), sequence (Q969F8 whole entry, looked up): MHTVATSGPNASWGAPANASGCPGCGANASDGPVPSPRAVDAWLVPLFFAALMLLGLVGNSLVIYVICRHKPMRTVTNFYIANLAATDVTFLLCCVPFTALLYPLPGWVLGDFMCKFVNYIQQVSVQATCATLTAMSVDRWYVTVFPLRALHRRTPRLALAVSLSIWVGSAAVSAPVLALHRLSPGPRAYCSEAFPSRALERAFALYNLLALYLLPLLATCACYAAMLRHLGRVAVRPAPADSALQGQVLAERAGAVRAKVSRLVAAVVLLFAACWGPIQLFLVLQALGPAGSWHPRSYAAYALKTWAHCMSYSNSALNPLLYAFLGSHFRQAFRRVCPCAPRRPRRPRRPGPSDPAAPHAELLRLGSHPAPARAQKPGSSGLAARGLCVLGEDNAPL

On to `c1ccc(OCCOc2ccccc2)cc1`, for which the Potency entry in test [1], in test [2], in test [3], in test [4], in [5] and in test [6] was “inactive” each time. Besides, the Potency result in test [7], in test [8], in [9], in test [10], in test [11] and in test [12] was “inactive” in each case. The Potency result in test [13], in test [14], in test [15], in test [16], in test [17] and in test [18] was “inactive” throughout. The Potency result in [19] is “inactive”.
Take `O=C(O)CCC(=O)O`: the Potency result in test [1], in test [2], in [3], in test [4], in test [5] and in test [6] was “inactive” each time. In addition, the Potency result in test [7], in test [10], in test [11], in test [12], in test [13] and in test [14] was “inactive” throughout. Moreover, the Potency entry in [15], in test [16], in test [17], in [18] and in [19] was “inactive” each time. Further, the Potency in [8] is 42.1 µM (active) and inactive.
For `Oc1c(Cl)cc(Cl)c(Cl)c1Cl`, the Potency entry in test [1], in test [2], in [3], in test [4], in [5] and in test [20] was “inactive” each time. The Potency result in [6], in test [7], in test [8], in [10], in test [11] and in test [12] was “inactive” each time. The Potency result in test [13], in test [15], in [16], in test [18] and in [19] was “inactive” throughout.
As for `O=C1NC(=O)c2ccccc21`, the Potency result in [1], in test [2], in [3], in test [4], in test [5] and in test [6] was “inactive” throughout. The Potency entry in test [7], in [8], in test [10], in test [11], in [12] and in [13] was “inactive” each time. In addition, the Potency entry in test [14], in test [15], in [16], in [17], in [18] and in test [19] was “inactive” each time.
On to `COc1ccc2c(c1)c(CC(=O)O)c(C)n2C(=O)c1ccc(Cl)cc1`, for which the Potency result in test [1], in test [2], in test [3], in [4], in test [5] and in test [6] was “inactive” throughout. Besides, the Potency result in test [7], in [8], in [18] and in [19] was “inactive” each time.
As to `O=C(O)c1ccc2c(c1)C(=O)OC2=O`, the Potency entry in test [1], in test [2], in test [3], in [4], in test [5] and in test [7] was “inactive” each time. For the same molecule, the Potency result in [8], in test [9], in test [10], in test [12], in [13] and in [14] was “inactive” throughout. Further, the Potency entry in test [15], in [16], in test [17], in test [18] and in [19] was “inactive” in each case.
For `CCn1c2ccccc2c2cc(N)ccc21`, the Potency entry in [1], in [2], in test [3], in test [4], in test [5] and in test [6] was “inactive” in each case. The Potency entry in test [7], in test [8], in test [9], in test [10], in test [11] and in test [12] was “inactive” throughout. Besides, the Potency entry in test [14], in test [15], in test [17], in test [18] and in test [19] was “inactive” throughout. Moreover, in test [16], the Potency was 67.9 µM (active) and inactive.
